Reference: PubChem BioAssay (Tox21)
Several values for one entry are separate records, joined by “and”; a condition that tells them apart may be missing. Equal entries are not always repeated. Records with an inconclusive call do not appear. A call without a number means that no potency is given here. Activity calls are given as the source filed them. Unless noted, calls come from the whole dose curve; as a rule, active = well fitted curve in the direction sought with a large enough effect in the repeat runs; inconclusive = weak or mixed curves; inactive = no such curve, though single readings can be large; an effect the other way counts as inactive or inconclusive.

Tests used:
[1] = qHTS assay to identify small molecule antagonists of the estrogen receptor alpha (ER-alpha) signaling pathway using the BG1 cell line in the presence of 0.1 nM 17-beta-estradiol - cell viability counter screen (AID 1259241); note: nearly all actives have a fitted effect of over 40% in size; note: potency is the fitted concentration of half-maximal effect
How it was run: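 Live-cell protease activity (CellTiter-Fluor fluorescence, 30 min) was read in the same wells after VM7Luc4E2 cells had been exposed to compounds with 0.1 nM 17beta-estradiol for 22 hr at 37C.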

[2] = qHTS assay to identify small molecule antagonists of the androgen receptor (AR) signaling pathway using the MDA cell line in the presence of 0.5 nM R1881 - cell viability counter screen (AID 1259242); note: nearly all actives have a fitted effect of over 45% in size; note: potency is the fitted concentration of half-maximal effect
How it was run: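 Viability of MDA-kb2 cells was multiplexed with the luciferase AR readout; after 16 hr with compounds and R1881 at 0.5 nM final, CellTiter-Fluor fluorescence was recorded.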

[3] = biological target: Estrogen receptor (Homo sapiens) (UniProt P03372); assay: qHTS assay to identify small molecule antagonists of the estrogen receptor alpha (ER-alpha) signaling pathway using the BG1 cell line in the presence of 0.1 nM 17-beta-estradiol (AID 1259244); note: nearly all actives have a fitted effect of over 50% in size; note: potency is the fitted concentration of half-maximal effect
Estrogen receptor (Homo sapiens), sequence (P03372 whole entry, looked up): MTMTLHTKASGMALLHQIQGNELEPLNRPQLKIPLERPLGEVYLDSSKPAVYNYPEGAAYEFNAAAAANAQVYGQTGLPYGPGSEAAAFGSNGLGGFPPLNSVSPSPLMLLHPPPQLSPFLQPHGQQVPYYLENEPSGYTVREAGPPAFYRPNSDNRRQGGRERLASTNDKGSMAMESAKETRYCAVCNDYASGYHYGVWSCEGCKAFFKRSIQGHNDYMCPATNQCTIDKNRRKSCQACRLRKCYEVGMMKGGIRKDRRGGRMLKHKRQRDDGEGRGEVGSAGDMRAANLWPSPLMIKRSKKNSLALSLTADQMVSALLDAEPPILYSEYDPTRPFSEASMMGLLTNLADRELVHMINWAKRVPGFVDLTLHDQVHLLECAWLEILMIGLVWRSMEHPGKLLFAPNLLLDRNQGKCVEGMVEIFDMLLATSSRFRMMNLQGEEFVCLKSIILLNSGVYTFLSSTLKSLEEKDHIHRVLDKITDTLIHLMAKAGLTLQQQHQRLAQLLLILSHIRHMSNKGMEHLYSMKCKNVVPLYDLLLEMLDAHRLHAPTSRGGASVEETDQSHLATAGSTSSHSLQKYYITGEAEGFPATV
How it was run: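 Estradiol at 0.1 nM (final) stimulates the endogenous ER-alpha of VM7Luc4E2 cells carrying an ERE-driven luciferase; compounds are co-incubated 22 h at 37C and luciferase output quantified by luminescence.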

[4] = qHTS assay to identify small molecule HDAC inhibitors (AID 1259364); note: potency is the fitted concentration of half-maximal effect;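 note: wild-type HCT-116 cells with endogenous class I/II HDAC activity; nearly all actives have a fitted effect of over 45% in size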
How it was run: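 Read-out: luminescence of HDAC-Glo I/II reagent, 30 min RT, reflecting class I/II deacetylase activity in whole HCT-116 cells pre-exposed 2 h to DMSO-dissolved compounds.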

[5] = qHTS assay to identify small molecule agonists of the sonic hedgehog signaling (Shh) pathway (AID 1259368; calls by dose curve;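 note: NIH/3T3-derived 3T3Gli1-Luc cells carrying a stable Gli1-driven firefly luciferase reporter; series mostly up to about 92 µM; nearly all actives have a fitted effect of over 15% in size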)
How it was run: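 A Gli1 transcriptional response element controlled firefly luciferase in 3T3Gli1-Luc cells. Compounds and a positive control were added 4 hr after plating, and cells were incubated a further 24 hr at 37 C before luminescence detection.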

[6] = biological target: Estrogen receptor beta (Homo sapiens) (UniProt Q92731); assay: qHTS assay to identify small molecule agonists of the estrogen receptor beta (ER-beta) signaling pathway (AID 1259377; active = well fitted activation curve with a large enough effect in the signal ratio in the repeat runs, not every such curve was filed as active; the % refers to the signal ratio)
Estrogen receptor beta (Homo sapiens), sequence (Q92731 whole entry, looked up): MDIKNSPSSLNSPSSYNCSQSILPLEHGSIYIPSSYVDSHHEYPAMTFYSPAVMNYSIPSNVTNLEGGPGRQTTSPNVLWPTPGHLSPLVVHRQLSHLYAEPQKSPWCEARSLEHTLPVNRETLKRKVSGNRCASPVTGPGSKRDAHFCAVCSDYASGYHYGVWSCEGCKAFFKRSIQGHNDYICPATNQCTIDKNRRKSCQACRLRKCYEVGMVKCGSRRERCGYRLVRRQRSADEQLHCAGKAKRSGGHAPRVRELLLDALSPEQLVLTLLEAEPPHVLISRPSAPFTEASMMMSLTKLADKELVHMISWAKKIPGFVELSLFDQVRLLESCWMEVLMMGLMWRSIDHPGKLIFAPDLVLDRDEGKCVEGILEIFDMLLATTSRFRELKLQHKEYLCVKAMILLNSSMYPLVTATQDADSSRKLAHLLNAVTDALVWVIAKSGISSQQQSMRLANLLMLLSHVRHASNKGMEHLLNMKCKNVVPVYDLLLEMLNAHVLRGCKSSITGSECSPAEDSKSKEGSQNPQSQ
How it was run: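 Beta-lactamase reporter readout: fluorescence of LiveBLAzer B/G FRET substrate after 2 h at room temperature, following 16 h compound treatment of ER-beta-UAS-bla HEK293T cells at 37C in 2% charcoal-stripped FBS medium.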

[7] = biological target: Estrogen receptor beta (Homo sapiens) (UniProt Q92731); assay: qHTS assay to identify small molecule antagonists of the estrogen receptor beta (ER-beta) signaling pathway (AID 1259378; active = well fitted inhibition curve with a large enough effect in the signal ratio in the repeat runs, not every such curve was filed as active; the % refers to the signal ratio; note: potency is the fitted concentration of half-maximal effect)
How it was run: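 ER-beta-UAS-bla HEK293T (GripTite) cells in 2% charcoal-stripped FBS medium were preincubated 6 hr at 37C, dosed with compound, then stimulated with 1 nM E2 (final) for 16 hr; beta-lactamase reporter read by B/G FRET fluorescence after 2 hr substrate loading.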

[8] = qHTS assay to identify small molecule agonists of the androgen receptor (AR) signaling pathway in the presence of an antagonist - cell viability counter screen (AID 1259379); note: nearly all actives have a fitted effect of over 25% in size; note: potency is the fitted concentration of half-maximal effect
How it was run: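 Seed MDA-kb2 at 3,000 cells/well; incubate 5 hr, 37C, 0% CO2. Add nilutamide to 3.0uM final, then pin compounds at 15 concentrations. Incubate 16 hr. Add CellTiter-Fluor at 15 hr, read fluorescence after 1 hr.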

[9] = biological target: Androgen receptor (Homo sapiens) (UniProt P10275); assay: qHTS assay to identify small molecule agonists of the androgen receptor (AR) signaling pathway in the presence of an antagonist (AID 1259381; calls by dose curve; note: nearly all actives have a fitted effect of over 15% in size)
Androgen receptor (Homo sapiens), sequence (P10275 whole entry, looked up): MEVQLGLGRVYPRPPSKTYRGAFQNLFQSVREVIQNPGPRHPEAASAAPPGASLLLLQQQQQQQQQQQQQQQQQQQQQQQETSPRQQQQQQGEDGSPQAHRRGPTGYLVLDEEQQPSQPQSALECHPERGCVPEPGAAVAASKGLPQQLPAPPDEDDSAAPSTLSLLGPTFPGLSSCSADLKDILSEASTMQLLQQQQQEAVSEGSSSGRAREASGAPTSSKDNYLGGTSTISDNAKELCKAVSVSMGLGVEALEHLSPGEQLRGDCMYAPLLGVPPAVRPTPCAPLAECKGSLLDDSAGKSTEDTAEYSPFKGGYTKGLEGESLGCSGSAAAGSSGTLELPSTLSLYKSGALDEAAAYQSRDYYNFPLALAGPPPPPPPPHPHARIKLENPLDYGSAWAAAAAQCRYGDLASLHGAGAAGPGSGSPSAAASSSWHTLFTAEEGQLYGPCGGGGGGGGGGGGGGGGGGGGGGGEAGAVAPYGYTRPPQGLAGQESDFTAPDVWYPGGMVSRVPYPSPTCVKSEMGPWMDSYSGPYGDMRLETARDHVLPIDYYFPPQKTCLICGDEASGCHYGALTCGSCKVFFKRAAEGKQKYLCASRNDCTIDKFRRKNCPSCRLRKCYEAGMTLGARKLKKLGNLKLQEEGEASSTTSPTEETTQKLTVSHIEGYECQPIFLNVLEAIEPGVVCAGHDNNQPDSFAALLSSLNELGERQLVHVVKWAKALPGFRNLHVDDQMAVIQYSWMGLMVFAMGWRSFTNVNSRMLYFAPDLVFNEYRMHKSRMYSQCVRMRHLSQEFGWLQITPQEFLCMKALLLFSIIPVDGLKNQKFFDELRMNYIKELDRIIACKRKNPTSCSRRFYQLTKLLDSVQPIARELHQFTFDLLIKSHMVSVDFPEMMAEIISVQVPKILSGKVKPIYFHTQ
How it was run: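 Test compounds at 15 concentrations were incubated for 16hr with MDA-kb2 reporter cells in presence of 3.0uM nilutamide (final). Signal: ONE-Glo luciferase luminescence.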

[10] = qHTS assay to identify small molecule antagonists of the estrogen receptor beta (ER-beta) signaling pathway - cell viability counter screen (AID 1259382); note: nearly all actives have a fitted effect of over 55% in size; note: potency is the fitted concentration of half-maximal effect
How it was run: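 In this multiplexed counter screen, cells were seeded at 2,000 per well in medium with 2% charcoal-stripped FBS and incubated 6 hr before compound and 1nM final E2 were added. Sixteen hours later, ATP-based luminescence reported viability.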

[11] = biological target: Estrogen receptor (Homo sapiens) (UniProt P03372); assay: qHTS assay to identify small molecule agonists of the estrogen receptor alpha (ER-alpha) signaling pathway in the presence of an antagonist (AID 1259383; calls by dose curve; note: nearly all actives have a fitted effect of over 15% in size; note: potency is the fitted concentration of half-maximal effect; for activation: top concentration of the series differs between compounds)
How it was run: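 Stably transfected VM7Luc4E2 reporter cells, kept 5 days in charcoal-stripped serum, received ICI-182,780 at 10.0nM final before compound addition. Following 22hr incubation at 37C and 5% CO2, luciferase signal was read by luminescence.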

[12] = qHTS assay to identify small molecule HDAC inhibitors - cell viability counter screen (AID 1259365); note: series mostly up to about 92 µM; nearly all actives have a fitted effect of over 50% in size
How it was run: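 HCT-116 (wild type), 1,500 cells/well, overnight 37C/5% CO2; compound in DMSO 2hr; CellTiter-Glo 30min RT; luminescence read.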

[13] = qHTS assay to identify small molecule antagonists of the sonic hedgehog signaling (Shh) pathway - cell viability counter screen (AID 1259367); note: nearly all actives have a fitted effect of over 55% in size; note: potency is the fitted concentration of half-maximal effect
How it was run: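 After a 4 hr settling period, 3T3 Gli1-Luc cells were treated with DMSO-dissolved chemicals and conditioned medium, kept 24 hr at 37C in 5% CO2, and assayed for viability by CellTiter-Fluor fluorescence following 1 hr reagent incubation.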

[14] = qHTS assay to identify small molecule antagonists of the sonic hedgehog signaling (Shh) pathway (AID 1259369; calls by dose curve; note: nearly all actives have a fitted effect of over 45% in size; note: potency is the fitted concentration of half-maximal effect)
How it was run: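 For antagonist detection, the reporter line received test compounds together with conditioned medium, incubated 24hr at 37 C, 5% CO2, then luminescence was recorded following 30min room-temperature luciferase reagent incubation.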

[15] = qHTS assay to identify small molecule agonists of the estrogen receptor beta (ER-beta) signaling pathway - cell viability counter screen (AID 1259380); note: nearly all actives have a fitted effect of over 30% in size; note: potency is the fitted concentration of half-maximal effect
How it was run: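 CellTiter-Glo read, 30 min RT, same wells as bla assay; cells ER-beta-UAS-bla HEK293T; 16 hr compound, 37C; medium 2% charcoal-stripped FBS.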

[16] = biological target: Thyrotropin receptor (Homo sapiens) (UniProt P16473); assay: qHTS assay to identify small molecule antagonists of the thyroid stimulating hormone receptor (TSHR) signaling pathway (AID 1259385; calls by dose curve; note: nearly all actives have a fitted effect of over 20% in size; note: potency is the fitted concentration of half-maximal effect)
Thyrotropin receptor (Homo sapiens), sequence (P16473 whole entry, looked up): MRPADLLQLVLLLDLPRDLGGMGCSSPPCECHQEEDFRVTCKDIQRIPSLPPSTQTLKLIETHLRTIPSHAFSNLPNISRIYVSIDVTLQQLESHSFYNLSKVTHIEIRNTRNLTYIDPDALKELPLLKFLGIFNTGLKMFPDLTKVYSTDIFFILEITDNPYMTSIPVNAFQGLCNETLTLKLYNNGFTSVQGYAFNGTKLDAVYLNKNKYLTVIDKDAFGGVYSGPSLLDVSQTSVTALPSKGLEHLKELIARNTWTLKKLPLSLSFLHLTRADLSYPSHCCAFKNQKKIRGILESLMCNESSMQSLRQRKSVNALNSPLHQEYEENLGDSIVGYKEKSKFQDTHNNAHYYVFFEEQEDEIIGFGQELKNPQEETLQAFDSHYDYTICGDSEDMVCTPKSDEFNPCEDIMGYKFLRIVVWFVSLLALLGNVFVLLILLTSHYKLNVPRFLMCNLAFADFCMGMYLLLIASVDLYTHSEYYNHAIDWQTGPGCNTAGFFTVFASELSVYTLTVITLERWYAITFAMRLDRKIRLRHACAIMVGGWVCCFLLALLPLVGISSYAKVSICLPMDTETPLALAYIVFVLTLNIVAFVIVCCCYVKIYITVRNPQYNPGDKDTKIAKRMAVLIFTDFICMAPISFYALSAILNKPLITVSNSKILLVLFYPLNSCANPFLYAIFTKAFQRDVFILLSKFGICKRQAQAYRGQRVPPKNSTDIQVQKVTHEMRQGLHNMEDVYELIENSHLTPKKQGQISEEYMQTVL
How it was run: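 TSHR-HEK293 cells were plated and held 18 h at 37C/5% CO2, then given compound plus Ro20-1724 and stimulated with TSH at 1.5 ng/mL final. After 30 min at room temperature, cAMP was detected with cAMP-d2/anti-cAMP-cryptate (1 h) by fluorescence.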

[17] = qHTS assay to identify small molecule agonists of the sonic hedgehog signaling (Shh) pathway - cell viability counter screen (AID 1259366); note: nearly all actives have a fitted effect of over 50% in size; note: potency is the fitted concentration of half-maximal effect
How it was run: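 CellTiter-Fluor fluorescence read-out, 1 hr at 37C, added after 23hr compound exposure. Cells: 3T3 Gli1-Luc, an NIH/3T3 clone with stably integrated Gli1-Luc reporter, plated 4hr before compound.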

[18] = qHTS assay to identify small molecule agonists or antagonists of the thyroid stimulating hormone receptor (TSHR) signaling pathway - wild type cell line counter screen (AID 1259384; calls by dose curve)
How it was run: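 Wild-type HEK293 cells were plated 18 h at 37 C/5% CO2, pin-dosed with compound plus Ro20-1724 medium, held 30 min at room temperature, then given cAMP-d2 and anti-cAMP-cryptate; fluorescence was read after 1 h. Fifteen concentrations, triplicate.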

[19] = qHTS assay to identify small molecule phospholipidosis (PLD) inducers (AID 1259344; active = well fitted curve in the direction sought with a large enough effect; an effect the other way counts as inactive or inconclusive)
How it was run: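 HepG2 cells grown on collagen I take up LipidTOX Red while exposed to compound for 24 h; after fixation they are imaged at 20x and pit metrics are extracted.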

[20] = biological target: Androgen receptor (Homo sapiens) (UniProt P10275); assay: qHTS assay to identify small molecule antagonists of the androgen receptor (AR) signaling pathway using the MDA cell line in the presence of 0.5 nM R1881 (AID 1259243); note: potency is the fitted concentration of half-maximal effect; nearly all actives have a fitted effect of over 50% in size
How it was run: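 Reporter cells cultured without CO2 receive test chemicals, then 0.5 nM R1881 final; after 16 hr at 37C, ONE-Glo is added and light output recorded.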

| Compound | Potency [1] | Potency [2] | Potency [3] | Potency [4] | Potency [5] | Potency [6] | Potency [7] | Potency [8] | Potency [9] | Potency [10] | Potency [11] | Potency [12] | Potency [13] | Potency [14] | Potency [15] | Potency [16] | Potency [17] | outcome [18] | Potency [19] | Potency [20] |
| --- | --- | --- | --- | --- | --- | --- | --- | --- | --- | --- | --- | --- | --- | --- | --- | --- | --- | --- | --- | --- |
| CC1(C)CCC(C)(C)c2cc(C(=O)Nc3ccc(C(=O)O)cc3)ccc21 | inactive | inactive | inactive | inactive | inactive | inactive | 43.3 µM (active) | inactive | inactive | inactive | inactive | – | – | – | – | – | – | – | – | – |
| O=Cc1cc(O)ccc1Br | inactive | inactive | inactive | – | inactive | inactive | – | inactive | – | inactive | inactive | inactive | inactive | inactive | inactive | inactive | – | – | – | – |
| CCCCCCCCOC(=O)c1ccc(O)cc1 | inactive | inactive | inactive | inactive | inactive | inactive | – | inactive | – | 43.1 µM (active) | 54.5 µM (active) | – | inactive | – | 54.3 µM (active) and 48.6 µM (active) | inactive | inactive | inactive | – | – |
| Clc1ccc2n[nH]nc2c1 | inactive | inactive | – | inactive | inactive | – | – | inactive | – | inactive | – | inactive | inactive | inactive | inactive | inactive | inactive | inactive | – | – |
| NC(=O)C1(N2CCCCC2)CCN(CCCN2c3ccccc3CCc3ccc(Cl)cc32)CC1 | inactive | 26.6 µM (active) | – | inactive | inactive | – | 11.9 µM (active) | 23.7 µM (active) | – | 21.1 µM (active) | inactive | – | 29.8 µM (active) | 8.41 µM (active) | 13.3 µM (active) | 29.8 µM (active) | 23.7 µM (active) | inactive | – | – |
| COc1cccc(N)c1 | inactive | inactive | – | inactive | inactive | – | – | inactive | – | inactive | – | – | inactive | inactive | – | inactive | inactive | inactive | – | – |
| Cc1onc(-c2ccccc2Cl)c1C(=O)N[C@@H]1C(=O)N2[C@@H]1SC(C)(C)[C@@H]2C(=O)O | inactive | – | inactive | inactive | inactive | inactive | inactive | inactive | – | inactive | inactive | inactive | inactive | inactive | – | inactive | inactive | inactive | inactive | – |
| O=C1Cc2cc(CCN3CCN(c4nsc5ccccc45)CC3)c(Cl)cc2N1 | inactive | – | inactive | inactive | inactive | inactive | – | – | – | – | inactive | inactive | – | 29.8 µM (active) | 23.7 µM (active) | inactive | 23.7 µM (active) | inactive | inactive | – |
| Cc1[nH]nc2c1N=C(c1ccccc1Cl)c1cc([N+](=O)[O-])ccc1N2 | 27.3 µM (active) | 27.3 µM (active) | – | inactive | inactive | – | – | 30.6 µM (active) | – | – | – | – | 8.63 µM (active) | 1.72 µM (active) | 27.3 µM (active) | – | 13.7 µM (active) | inactive | – | – |
| Cc1cc(N)c(S(=O)(=O)O)cc1Cl | inactive | inactive | – | inactive | inactive | inactive | inactive | inactive | – | inactive | – | – | inactive | inactive | inactive | inactive | inactive | inactive | – | – |
| C/C(=C(/OCCOc1ccc(Cl)cc1)c1ccc(Cl)cc1Cl)n1ccnc1 | inactive | inactive | – | inactive | inactive | inactive | 13.3 µM (active) | inactive | – | – | – | – | inactive | – | – | inactive | inactive | inactive | – | – |
| O=C(Nc1cccc(C(F)(F)F)c1)c1cc(Br)cc(Br)c1O | inactive | – | 4.86 µM (active) | 3.86 µM (active) | inactive | – | – | 4.33 µM (active) | – | 27.3 µM (active) | inactive | inactive | – | 1.72 µM (active) | – | inactive | inactive | inactive | inactive | – |
| CCCCCCCC(=O)[O-].CCCCCCCC(=O)[O-].[Zn+2] | inactive | – | inactive | inactive | inactive | inactive | inactive | inactive | – | inactive | inactive | inactive | inactive | inactive | inactive | – | inactive | – | – | – |
| Cc1cc(O)c(C(C)(C)C)cc1C(C)(C)C | inactive | – | 54.5 µM (active) | inactive | inactive | – | – | – | – | 61.1 µM (active) | inactive | – | 61.1 µM (active) | 48.6 µM (active) | 54.5 µM (active) | inactive | 61.1 µM (active) | – | – | 61.1 µM (active) |
| Cc1cc2c(cc1C(F)(F)F)N(C(=O)Nc1ccc(Oc3cccnc3C)nc1)CC2 | inactive | – | 31.1 µM (active) | inactive | inactive | – | 19.6 µM (active) | 55.3 µM (active) | – | inactive | inactive | inactive | inactive | – | – | – | inactive | – | – | – |
| CCOC(=O)c1nc(C(Cl)(Cl)Cl)n(-c2ccc(Cl)cc2Cl)n1 | inactive | – | inactive | inactive | inactive | – | 54.5 µM (active) | inactive | – | 61.1 µM (active) | inactive | inactive | 61.1 µM (active) | – | 54.5 µM (active) | inactive | inactive | inactive | – | 61.1 µM (active) |
